This note sets out measurements from ChEMBL document CHEMBL5308541, “MAIP: An Open-Source Tool to Enrich High-Throughput Screening Output and Identify Novel, Druglike Molecules with Antimalarial Activity” (ACS Med Chem Lett, 2023).

Among all 4,800 compounds or so, about 410 (8.5%) showed an effect of 50% or more. Shown is part of a subset that was picked to be rich in strong results.

This test relates to Plasmodium falciparum. Nature of the test: Confirmatory screen in NF54 pLDH assay, in single point, at 2uM, 72h. Format: functional, Erythrocyte. As to conditions: timepoint 72 hour.
For orientation: % Inhibition means the change of the read-out against control, counted positive when it falls. In the case of `Cc1cnccc1N1CCCN(Cc2ccccc2OCCN2CCN(C)CC2)CC1`, the “% Inhibition” value turned out to be 102%.
The result for `CN(C[C@H](O)COc1ccccc1CN1CCC(c2ccncc2)CC1)C1CCCCC1` reads 84%; that for `Fc1cccc(Cl)c1CN1CCC(NC[C@H]2CCCOC2)CC1`, 21%.
The result for `O=C(NC1CCN(CCOc2ccc(Cl)cc2)CC1)c1c[nH]c2ccncc2c1=O` reads 100%; that for `COCCN1CCC[C@@]2(CCN(c3ccnc4cc(Cl)ccc34)C2)C1`, 101%; that for `Cc1cccc(N2CCC(NCc3cc(C)cc(CN4CCN(C)CC4)c3C)CC2)c1`, 84%.
The result for `COc1ccc2c(O)c(Br)c(C)nc2c1` reads 72%; that for `OC[C@H](CNCc1cc2ccc(F)cc2[nH]1)c1ccccc1Cl`, 82%; that for `CCN1CCN(c2ccc(CNCc3cccc(O)c3)cc2F)CC1`, 85%.
With `FC(F)(F)c1ccc(N2CCC[C@H](NC3CCN(Cc4ccco4)CC3)C2)nc1`, the “% Inhibition” value is listed as 38%.
Regarding `CC(C)(C)n1ncc2c(NCc3ccc4cccnc4c3O)ncnc21`, the “% Inhibition” value is given as 37%.
The result for `O[C@@H](CNCc1cc2cc(Cl)c(Cl)cc2[nH]1)c1ccc(F)cc1` reads 80%; that for `Cc1ccc2[nH]cc(-c3cc(N4CCOCC4)nc(N)n3)c2c1`, 55%.
The result for `CCCc1cccc(CNC2CCN(C3CCN(C)CC3)CC2)c1` reads 71%.
For `Cc1cnccc1NCCNCc1cnc(N2CCCCC2)nc1`, the “% Inhibition” value is recorded as 62%.
The result for `COc1ccc2c(N3CC[C@H](CN4CCCC4)C3)ccnc2c1` reads 102%; that for `Cc1ccc2[nH]c(-c3cc4n(n3)CCN(c3ccnc(N)n3)C4)nc2c1C`, 97%; that for `CCOc1ccc2nc(N3CCC(N4CCC([C@H](O)c5cccnc5)CC4)CC3)nc(C)c2c1`, 8%.
The result for `COc1ccc2cc(-c3cc(N)ccn3)[nH]c2c1` reads 89%.
On to `CCCN1CCC(N2CC(c3cccnc3)C(c3nc(C4CCCC4)no3)C2)CC1` (stereo not given), for which the “% Inhibition” value worked out at 10%.
For `CN1CCN(CCCCNC2CC3CCC(C2)N3Cc2ccccc2)CC1` (stereo not given), the “% Inhibition” value is reported as 41%.
The result for `Oc1ccc(OC(F)(F)F)cc1-c1ccc2nccn2n1` reads 92%; that for `OCC1CCCN1CCCCNC1CC2(CCC2)Oc2ccccc21` (stereo not given), -5%.
The result for `c1ccc(CNc2ccc(-c3noc(C45CCCN(CCC4)C5)n3)cn2)cc1` reads 99%; that for `COCCN1CC[C@H](CNC2CCN(c3ncc4ccc(F)cc4n3)CC2)C1`, 71%; that for `Fc1ccc(N2CCC(N[C@@H]3COC4(CCNCC4)C3)CC2)cc1F`, 6%.
The result for `c1cc(CNC2CCN(C[C@H]3CCOC3)CC2)c2cc[nH]c2c1` reads -13%.
Consider `c1ccc(CN2CCC(CCNC[C@@H]3CCCN4CCCC[C@H]34)CC2)cc1`, for which the “% Inhibition” value is 63%.
The result for `COc1ccc2cc(NC(=O)c3cc(-c4c(C)nn(C)c4C)[nH]n3)cnc2c1` reads 81%; that for `COc1ccc2nc3cc(Cl)ccc3c(O)c2c1`, 39%.
The result for `CN1CCN(CCOc2ccccc2CN(C)Cc2cc3cc(F)ccc3[nH]2)CC1` reads 104%; that for `CN1CCN(CCNC2CCN3CCCC3C2)C(c2ccccc2)C1` (stereo not given), 28%; that for `CCCN(CCN1CCN(CC)CC1)c1nc(-c2ccccn2)nc2c1CCC2`, 10%.
As for `Oc1cccc2c1CCC[C@@H]2NCc1ccc2occc2c1`, the “% Inhibition” value is 55%.
The result for `COC(CN(Cc1nc(N)nc(Nc2ccc(C)cc2)n1)Cc1nc(N)nc(Nc2ccc(C)cc2)n1)OC` reads 94%.
The result for `Cc1ccn2cc(-c3ccc(N4CCC(NCc5cccnc5)CC4)cc3)nc2c1` reads 102%; that for `O=C(NCC1CC1)c1cc2c(OCc3ccc(Cl)cc3)cccc2[nH]1`, 53%.
`C[C@H](Nc1nc(N)c2ccccc2n1)c1cccc(-n2cncn2)c1`: the “% Inhibition” value stood at 29%.
The result for `CCn1cc(-c2cccc(C(=O)N[C@@H](C)CN3CCc4ccccc4C3)c2)cn1` reads 38%; that for `CNc1nc(N2CCN(CC(=O)NC3CCCCC3)CC2)nc2ccccc12`, 26%; that for `COCCNc1nc(N[C@@H](C)c2ccccc2)c2ccccc2n1`, 92%.
For `CCc1cc(NCCc2nc3cc(F)ccc3[nH]2)nc(-c2ccccn2)n1`, the “% Inhibition” value was determined as 9%.
The result for `c1ccc2c(c1)CN(c1ncnc3[nH]ccc13)CC1(CCOCC1)O2` reads -5%.
The result for `Cn1nnc(C(=O)N2CCCCC23CCCCCC3)n1` reads 59%.
The result for `Cc1cc(N2CCC(NCCc3c[nH]cn3)CC2)nc(-c2ccccc2)n1` reads 11%; that for `Cc1cc(NC[C@H]2CN(CC(C)C)CCO2)c2ccccc2n1`, 28%; that for `Cc1cnccc1NCCNCc1ccc(OC(C)C)c(Cl)c1`, 84%.
Regarding `CC(C)c1ccc(-c2nc(CN3CCCCC3)cc(CN3CCCCC3)c2O)cc1`, the “% Inhibition” value was 92%.
As for `Cc1ccc2nc(NC[C@H]3CCN(C4CC4)C3)cc(C)c2c1`, the “% Inhibition” value is on record as 100%.
The result for `FC(F)(F)c1ccc(-c2c(-c3ccccc3)ncn2Cc2ncn[nH]2)cc1` reads 7%; that for `CN(Cc1cn(CC(N)=O)c2ccccc12)CC1CCN(CCc2ccc(F)cc2)CC1`, 41%; that for `CCOc1cc2nccc(N3C[C@H]4CN(C)C[C@H]4C3)c2cc1OCC`, 96%.
The result for `Cc1ccc(-c2cccc3c(C(=O)NCCCN4CCC(N5CCCCC5)CC4)cc(C)nc23)cc1` reads 103%; that for `CN1CCC(N(C)C[C@H](Nc2ncnc3ccccc23)c2ccccc2)CC1`, 102%; that for `OCCN1CCC(NCCc2cc(Cl)cc(Cl)c2)CC1`, 30%.
The result for `CCN1CCC(N2CCC(C(=O)NCCc3ccc(OC(F)(F)F)cc3)CC2)CC1` reads 53%.
As for `NC(=O)[C@]1(O)CCN(c2ccnc3ccc(Oc4ccccc4)cc23)C1`, the “% Inhibition” value was found to be 33%.
For the compound `C[C@@H](CNC1CCN(C2CCN(C)CC2)CC1)c1cccc(Cl)c1`, the “% Inhibition” value came to 103%.
The result for `O=C(Nc1cnc2c(c1)COCC2)c1cc2c(OC(F)(F)F)cccc2[nH]1` reads 102%; that for `COc1ccnc(NCCCc2nc(-c3ccncc3)cs2)n1`, 64%; that for `c1ccc2c(CNCCC3CCN(c4ccncc4)CC3)csc2c1`, 95%.
The result for `Cc1cc(N2CCC(NC3CCNC(c4ccccc4)C3)CC2)nc(C)n1` (stereo not given) reads 33%; that for `Cc1nc2ccc(CNC3CCN(c4ccc(F)c(F)c4)CC3)cc2[nH]1`, 64%.
The result for `CCOc1cc(C(=O)NC2CCN(CC3CCCC3)CC2)cc(-c2ccccc2)c1OC` reads 99%; that for `CC(C)c1ccc(CN2CCC[C@@](O)(CNCCN3CCNCC3)C2=O)cc1`, 29%.
Consider `O=C(NCCN1CCCCC1)c1cccc(-c2cnc3ccc(F)cn23)c1`, for which the “% Inhibition” value is 21%.
The result for `Cc1cc(NCCCN2CCC[C@H](O)C2)c2cc(F)ccc2n1` reads 31%.
The result for `O=C(NCc1ccc(N2CCNCC2)c(F)c1)c1ccc(-c2noc(C(F)(F)F)n2)cc1` reads 54%; that for `O[C@@]1(c2c[nH]nn2)CCN(c2ccnc3cc(Cl)ccc23)C1`, 98%.
The result for `COc1cc2nc(-c3ccc(F)c4cccnc34)nc(N)c2cc1OC` reads 102%.
Take `c1ccc(CCC23CN(Cc4ccccn4)CC2CN(Cc2ccns2)C3)cc1` (stereo not given): the “% Inhibition” value was determined as 88%.
The result for `c1ccc(-c2ccnc(C3CCN(CC45CNCC4C5)CC3)n2)cc1` (stereo not given) reads 96%; that for `O=C1C2CCCCC2C(c2c(-c3ccccc3)[nH]c3ccccc23)N1Cc1ccccc1` (stereo not given), 33%.
The result for `CCOc1ccc2nc(CN(CC)CC3CCN(C4CCN(C)CC4)CC3)ccc2c1` reads 99%; that for `Clc1ccc2[nH]c3c(c2c1)CCCC3NC1CCN(C2CCOC2)CC1` (stereo not given), 96%.
